Source: PubChem BioAssay AID1159580 (chemical genetic matrix, 2015)
The whole screen tested about 5,500 compounds, of which about 2,000 (36%) were called active. Not shown: some 18% with an inconclusive outcome. Cut-off read from the data, not from the text of the source: active = normalized growth mostly below about 0.91 (no sharp cut-off); inconclusive = no clear call, values can overlap the other calls; inactive = mostly above about 0.92. The list shows a part of the results.

Assay: chemical genetic growth profiling, strain panel (AID 1159580);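 note: tested at 20 µM; growth read once vehicle control cultures reached saturation at 30 °C; 1 = growth at the plate median or of vehicle wells; lower values mean less growth of the strain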
Conditions: S. cerevisiae deletion strains, growth OD

Measured: normalized growth

COc1ccc(-c2coc3cc(O)ccc3c2=O)c(OC)c1
inactive: locus YAL013W, strain DEP1, stronger effect = lower value 1.01 | locus YAL021C, strain ccr4, stronger effect = lower value 0.995 | locus YAL026C, strain drs2, stronger effect = lower value 1.01 | locus YAL030W, strain snc1, stronger effect = lower value 1 | locus YBL061C, strain skt5, stronger effect = lower value 0.996 | locus YBR009C, strain hhf1, stronger effect = lower value 1.01 | locus YBR021W, strain FUR4, stronger effect = lower value 0.887 | locus YBR023C, strain chs3, stronger effect = lower value 1.01 | locus YBR171W, strain sec66, stronger effect = lower value 1.01 | locus YBR229C, strain ROT2, stronger effect = lower value 1 | locus YBR231C, strain swc5, stronger effect = lower value 0.982 | locus YBR279W, strain paf1, stronger effect = lower value 1.01 | locus YCL011C, strain gbp2, stronger effect = lower value 1.03 | locus YCL016C, strain dcc1, stronger effect = lower value 1.01 | locus YCL029C, strain bik1, stronger effect = lower value 1.01 | locus YCL069W, strain vba3, stronger effect = lower value 1.01 | locus YCR088W, strain abp1, stronger effect = lower value 1 | locus YDL005C, strain med2, stronger effect = lower value 1 | locus YDL035C, strain GPR1, stronger effect = lower value 1 | locus YDL040C, strain nat1, stronger effect = lower value 1 | locus YDL074C, strain BRE1, stronger effect = lower value 1.02 | locus YDL101C, strain DUN1, stronger effect = lower value 1 | locus YDL185W, strain tfp1, stronger effect = lower value 0.994 | locus YDL192W, strain arf1, stronger effect = lower value 0.99 | locus YDR001C, strain nth1, stronger effect = lower value 1 | locus YDR069C, strain doa4, stronger effect = lower value 0.982 | locus YDR101C, strain arx1, stronger effect = lower value 0.982 | locus YDR137W, strain rgp1, stronger effect = lower value 0.995 | locus YDR159W, strain sac3, stronger effect = lower value 0.976 | locus YDR162C, strain NBP2, stronger effect = lower value 0.937 | locus YDR195W, strain ref2 0.974 | locus YDR297W, strain sur2, stronger effect = lower value 0.995 | locus YDR318W, strain mcm21, stronger effect = lower value 1 | locus YDR334W, strain swr1, stronger effect = lower value 0.994 | locus YDR335W, strain msn5, stronger effect = lower value 1.02 | locus YDR388W, stronger effect = lower value 1 | locus YDR392W, strain spt3, stronger effect = lower value 0.951 | locus YDR502C, strain sam2, stronger effect = lower value 1 | locus YEL003W, strain gim4, stronger effect = lower value 0.985 | locus YEL037C, strain rad23, stronger effect = lower value 1.01 | locus YEL061C, strain CIN8 (second series), stronger effect = lower value 1 | locus YEL061C, strain CIN8, stronger effect = lower value 1 | locus YER015W, strain faa2, stronger effect = lower value 1.02 | locus YER016W, strain bim1, stronger effect = lower value 0.999 | locus YER110C, stronger effect = lower value 1.03 | locus YER111C, strain swi4, stronger effect = lower value 0.999 | locus YER155C, strain BEM2 (second series), stronger effect = lower value 0.977 | locus YER155C, strain BEM2, stronger effect = lower value 1.01 | locus YER167W, strain BCK2, stronger effect = lower value 1.01 | locus YFR010W, strain ubp6, stronger effect = lower value 0.984 | locus YGL078C, strain dbp3, stronger effect = lower value 0.988 | locus YGL086W, strain mad1, stronger effect = lower value 0.991 | locus YGL167C, strain pmr1, stronger effect = lower value 1.01 | locus YGL173C, strain kem1, stronger effect = lower value 0.997 | locus YGL227W, strain vid30, stronger effect = lower value 0.992 | locus YGL240W, strain doc1, stronger effect = lower value 0.972 | locus YGL248W, strain PDE1, stronger effect = lower value 1 | locus YGL253W, strain hxk2, stronger effect = lower value 0.981 | locus YGR135W, strain pre9, stronger effect = lower value 0.993 | locus YGR229C, strain SMI1, stronger effect = lower value 0.97 | locus YGR252W, strain gcn5, stronger effect = lower value 1.01 | locus YHR013C, strain ard1, stronger effect = lower value 1.01 | locus YHR027C, strain rpn1, stronger effect = lower value 1 | locus YHR030C, strain SLT2, stronger effect = lower value 1.01 | locus YHR079C, strain IRE1 (second series), stronger effect = lower value 1.01 | locus YHR094C, strain hxt1, stronger effect = lower value 0.995 | locus YHR129C, strain ARP1, stronger effect = lower value 1.02 | locus YHR142W, strain chs7, stronger effect = lower value 0.999 | locus YHR200W, strain rpn10, stronger effect = lower value 1 | locus YIL066C, strain RNR3, stronger effect = lower value 0.994 | locus YIL073C, strain SPO22, stronger effect = lower value 1.02 | locus YIL125W, strain kgd1, stronger effect = lower value 0.996 | locus YIR030C, strain dcg1, stronger effect = lower value 0.999 | locus YJL092W, strain hpr5, stronger effect = lower value 1 | locus YJL095W, strain BCK1 (second series), stronger effect = lower value 1 | locus YJL095W, strain BCK1, stronger effect = lower value 0.976 | locus YJL115W, strain asf1, stronger effect = lower value 1.01 | locus YJL129C, strain trk1, stronger effect = lower value 1.03 | locus YJL134W, strain LCB3, stronger effect = lower value 1.01 | locus YJL154C, strain vps35, stronger effect = lower value 1 | locus YJL164C, strain tpk1, stronger effect = lower value 1.01 | locus YJL166W, strain qcr8, stronger effect = lower value 0.995 | locus YJL168C, strain set2, stronger effect = lower value 1.02 | locus YJL187C, strain SWE1 (second series), stronger effect = lower value 0.998 | locus YJL187C, strain SWE1, stronger effect = lower value 1.02 | locus YJR043C, strain POL32, stronger effect = lower value 0.999 | locus YJR075W, strain HOC1, stronger effect = lower value 0.994 | locus YKL009W, strain mrt4, stronger effect = lower value 1.04 | locus YKL068W, stronger effect = lower value 1.01 | locus YKL085W, strain MDH1 (second series), stronger effect = lower value 0.996 | locus YKL085W, strain MDH1, stronger effect = lower value 0.996 | locus YKL160W, strain elf1, stronger effect = lower value 1.02 | locus YKL190W, strain CNB1, stronger effect = lower value 1 | locus YKR001C, strain vps1, stronger effect = lower value 0.973 | locus YKR026C, strain gcn3, stronger effect = lower value 1 | locus YKR091W, strain srl3, stronger effect = lower value 1.01 | locus YLL001W, strain dnm1, stronger effect = lower value 0.963 | locus YLL026W, stronger effect = lower value 1 | locus YLL041C, strain sdh2, stronger effect = lower value 1.01 | locus YLR027C, strain aat2, stronger effect = lower value 1.01 | locus YLR039C, strain RIC1, stronger effect = lower value 0.976 | locus YLR058C, strain SHM2, stronger effect = lower value 1.01 | locus YLR102C, strain apc9, stronger effect = lower value 1 | locus YLR221C, strain rsa3, stronger effect = lower value 1 | locus YLR258W, strain gsy2, stronger effect = lower value 1.01 | locus YLR262C, strain YPT6 (second series), stronger effect = lower value 0.995 | locus YLR262C, strain YPT6, stronger effect = lower value 0.989 | locus YLR268W, strain sec22, stronger effect = lower value 0.991 | locus YLR320W, strain mms22, stronger effect = lower value 1 | locus YLR330W, strain CHS5, stronger effect = lower value 1.02 | locus YLR342W, strain FKS1 (second series), stronger effect = lower value 1.03 | locus YLR342W, strain FKS1, stronger effect = lower value 1.02 | locus YLR357W, strain rsc2, stronger effect = lower value 0.98 | locus YLR370C, strain arc18, stronger effect = lower value 1 | locus YLR371W, strain rom2, stronger effect = lower value 0.998 | locus YLR384C, strain iki3, stronger effect = lower value 0.998 | locus YLR418C, strain cdc73, stronger effect = lower value 0.971 | locus YML016C, strain PPZ1, stronger effect = lower value 1 | locus YML032C, strain rad52, stronger effect = lower value 1.01 | locus YML120C, strain ndi1, stronger effect = lower value 1.02 | locus YML124C, strain tub3, stronger effect = lower value 1 | locus YMR058W, strain fet3, stronger effect = lower value 1 | locus YMR078C, strain ctf18, stronger effect = lower value 1.01 | locus YMR125W, strain sto1, stronger effect = lower value 1.01 | locus YMR129W, stronger effect = lower value 1.01 | locus YMR205C, strain PFK2, stronger effect = lower value 1.01 | locus YMR223W, strain ubp8, stronger effect = lower value 1.01 | locus YMR231W, strain pep5, stronger effect = lower value 1.01 | locus YMR307W, strain GAS1, stronger effect = lower value 0.901 | locus YNL067W, strain RPL9B, stronger effect = lower value 0.984 | locus YNL071W, strain lat1, stronger effect = lower value 1.01 | locus YNL128W, strain TEP1, stronger effect = lower value 1 | locus YNL209W, strain ssb2, stronger effect = lower value 1.01 | locus YNL233W, strain BNI4, stronger effect = lower value 0.993 | locus YNL248C, strain rpa49, stronger effect = lower value 1 | locus YNL250W, strain rad50, stronger effect = lower value 1.01 | locus YNL271C, strain bni1, stronger effect = lower value 0.992 | locus YNL298W, strain CLA4, stronger effect = lower value 1.01 | locus YNL307C, strain MCK1, stronger effect = lower value 1.01 | locus YNL322C, strain KRE1 (second series), stronger effect = lower value 1.01 | locus YNR049C, strain mso1, stronger effect = lower value 1.01 | locus YNR052C, strain pop2, stronger effect = lower value 1.01 | locus YOL012C, strain htz1 0.93 | locus YOL147C, strain pex11, stronger effect = lower value 0.998 | locus YOR001W, strain rrp6, stronger effect = lower value 0.998 | locus YOR061W, strain CKA2, stronger effect = lower value 1 | locus YOR069W, strain VPS5, stronger effect = lower value 1.01 | locus YOR070C, strain gyp1, stronger effect = lower value 1.01 | locus YOR080W, strain dia2, stronger effect = lower value 1 | locus YOR083W, strain WHI5, stronger effect = lower value 1.02 | locus YOR106W, strain vam3, stronger effect = lower value 1.03 | locus YOR136W, strain idh2, stronger effect = lower value 0.997 | locus YOR144C, strain elg1, stronger effect = lower value 0.988 | locus YOR184W, strain ser1, stronger effect = lower value 0.952 | locus YOR265W, strain rbl2, stronger effect = lower value 1.01 | locus YOR270C, strain vph1, stronger effect = lower value 0.959 | locus YOR290C, strain snf2, stronger effect = lower value 1.02 | locus YOR316C, strain cot1, stronger effect = lower value 1.01 | locus YPL051W, strain arl3, stronger effect = lower value 1.01 | locus YPL055C, strain LGE1, stronger effect = lower value 0.971 | locus YPL078C, strain atp4, stronger effect = lower value 1.03 | locus YPL106C, strain sse1, stronger effect = lower value 1.01 | locus YPL240C, strain hsp82, stronger effect = lower value 1.01 | locus YPL241C, strain CIN2, stronger effect = lower value 0.992 | locus YPR119W, strain clb2, stronger effect = lower value 1.01 | locus YPR141C, strain kar3, stronger effect = lower value 1 | locus YPR163C, strain tif3, stronger effect = lower value 0.999 | locus YPR167C, strain met16, stronger effect = lower value 1.01 | strain wtn01, stronger effect = lower value 1.01
